Test results from PubChem BioAssay (NCI).
This is part of a sample that, as a whole, favours compounds with a hit. Of some 83,000 tested, about 20% had one in any assay.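 96-well plates, one dose, 48 hours. Percent growth reported; active if below 10.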 Values without a mark were called inactive. The source made the active and inactive calls.

Test system: NCI-H23 lung
Assay: NCI-60 one-dose screen, 48 h (100 = growth as untreated, 0 = no growth, -100 = all killed)
Conditions: 10 µM unless noted

SMILES | growth
CC(=O)O[C@H]1C(=O)[C@@]2(C)C([C@H](OC(=O)c3ccccc3)[C@]3(O)C[C@H](OC(=O)[C@H](O)[C@@H](NC(=O)c4ccccc4)c4ccccc4)C(C)=C1C3(C)C)[C@]1(OC(C)=O)CO[C@@H]1C[C@@H]2O (some centres not stated) | 27.9%
CCCCCCCC/C=C/CCCCCCCC1=NC(C)(C)CN1CC(C)O (configuration not stated) | 67%
COc1cc(C2NC(c3ccc(Cl)cc3)C(C)C(=NC(=O)c3cnccn3)C2C)cc(OC)c1OC (configuration not stated) | 90.7%
C[C@@H]1CC[C@H]2[C@@H](C)C(O)O[C@@H]3O[C@]4(C)CC[C@@H]1[C@]32OO4 (some centres not stated) | 15.4%
C/C(=C\CCc1ccsc1)CC/C=C(\C)CCCN1CCN(CCO)CC1 | 62.2%
CN1COc2ccc3ccccc3c2C1 | 88.8%
COc1ccc(-c2cnnn2-c2cc(OC)c3c(c2)OCO3)cc1 | 26.6%
Nc1c2ccccc2nc2ccccc12 (tested in a mixture with another compound) | 19.2%
CCOC(=O)C1=C(C)N2C(=NC3=C(CCC/C3=C\c3ccc(Cl)cc3)C2c2ccc(Cl)cc2)S1 (configuration not stated) | 10.9%
C=C(C)[C@H]1CC/C(C)=C/CC[C@]2(C)O[C@H]2CC/C(C=O)=C\C1O (some centres not stated) | 112%
CCN(CC)CCCCNc1c2ccccc2[n+](C)c2c1[nH]c1ccccc12 | -35.9% (active)
Cn1cc(-c2csc(-c3c[nH]c4ncccc34)n2)c2cc(F)cnc21 | 74%
Nc1ccccc1-c1ccc([N+](=O)[O-])cc1 | 68.7%
Cc1ccc(NC(=O)Nc2ccc(-c3cccnc3)cc2N2CCC(CO)CC2)cc1 | 4.01% (active)
NNC(=O)C1CC2c3ccccc3C1c1ccccc12 (configuration not stated) | 101%
O=C(OC[C@H]1O[C@H](OC(=O)c2cc(O)c(O)c(OC(=O)c3cc(O)c(O)c(O)c3)c2)[C@H](OC(=O)c2cc(O)c(O)c(OC(=O)c3cc(O)c(O)c(O)c3)c2)[C@@H](OC(=O)c2cc(O)c(O)c(OC(=O)c3cc(O)c(O)c(O)c3)c2)[C@@H]1OC(=O)c1cc(O)c(O)c(OC(=O)c2cc(O)c(O)c(O)c2)c1)c1cc(O)c(O)c(OC(=O)c2cc(O)c(O)c(O)c2)c1 | 19%
NS(=O)(=O)c1ccc(NC2=C(Cl)C(=O)c3ccccc3C2=O)cc1 | 80.9%
CCOC(=O)C1=C(COCCN)NC(C)=C(C(=O)OC)C1c1ccccc1Cl (configuration not stated) | 83.7%
Cc1cc2c(C#N)n3c(c2cc1C)C(=O)C(c1ccccc1)Oc1ccccc1-3 (configuration not stated) | 21%

SMILES | growth
CN(C)c1nc(N)nc(Cn2c(-c3nonc3N)nc3ccccc32)n1 | 90.4%
COC(=O)[C@]1(C(C)C)N[C@H](c2cn(-c3ccccc3)nc2-c2ccccc2)[C@@H]2C(=O)N(c3ccc(Cl)cc3)C(=O)[C@@H]21 | 92.9%
CCOC(=O)/C(=C/c1ccccc1)C(=O)c1ccccc1 | 82.4%
Cn1cnc([N+](=O)[O-])c1S(=O)(=O)Oc1ccc(Cl)cc1 | 96%
O=C(/C=C/c1ccccc1Cl)c1ccc(O)cc1 | 93.7%
O=C(Cc1ccccn1)C(F)(F)C(F)(F)C(F)(F)F | 104%
Cn1c(=O)c2nc(SCc3ccccc3)n(C)c2n(C)c1=O | 108%
COc1ccc2c(c1)nc(N)c1c3ccccc3cn21 | 79.1%
O=C(/C(=C/c1cccc([N+](=O)[O-])c1)c1ccccc1)c1ccccc1 | 68%
CCCCCCCC/C=C\CCCCCCCCOc1ccccc1CC(=O)NCC[N+]1(C)CCCC1 | 78.1%
O=C(C(=O)N1CCCCC1)c1ccc(OC2OC(CO)C(O)C(O)C2O)cc1 (configuration not stated) | 101%
O=NC1CC=CCC1c1ccccc1 (configuration not stated) | 106%
CCC(C)(C)C(=O)O[C@H]1C[C@@H](C)C=C2C=C[C@H](C)[C@H](CC[C@@H]3C[C@@H](O)CC(=O)O3)[C@H]21 | 48.7%
COc1ccc2[nH]cc(/C=C3/C(=O)Nc4ccc(F)cc43)c2c1 | 75.8%
C[C@]12CC[C@@H]3c4ccc(O)cc4CC[C@H]3[C@@H]1CC[C@@H]2NS(=O)(=O)c1cccc(Br)c1 | 68.1%
NC(=O)NN=C(C1CC1)C1CC1 | 93.8%
CCC1=C(c2ccc(OC)cc2)C(C)(C)Oc2c1ccc(O)c2CN1CCCC1 | 13.1%
CN(C)c1ccc(/C=C\c2ccnc3ccccc23)cc1 | 13.1%
